From PubChem BioAssay
N-glyco inh – N-linked glycosylation inhibition | D54 ERlucT glycosylation luciferase reporter, 24 h; percent of 100 nM tunicamycin response | reporter increase, % at 12.5 µM | 0.23% of 360,000 active;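 active = mean luciferase reporter signal, scaled so untreated is 0 and the glycosylation-blocking control 100, at or above a set limit in every replicate; inconclusive = mean reaches the limit but not every replicate does; inactive = mean below the limit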;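 note: luciferase carries N-glycosylation sites so blocking glycosylation raises the light; 0% = median of neutral control wells and 100% = median of 100 nM tunicamycin wells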
Mot1-301 SUMO – blocks SUMOylation pathway, rescuing yeast Mot1-301 growth; growth rescue, % at 18.8 µM; S. cerevisiae Mot1-301 growth rescue, ATP luminescence, 38.5C; percent above DMSO median, 100 means doubled; 1% of 320,000 active;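 active = every valid replicate shows activation above 250% relative to neutral control wells; inactive = the rest, any valid replicate at or below 250%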;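 note: OY570 slx delta 5 strain wells were the positive control but not used for scaling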
ALR H2O2 inh – blocks human ALR sulfhydryl oxidase activity. P55789. purified ALR, DTT oxidation, H2O2 HRP-luminol luminescence. inhibition, % (test concentration not listed). 3.8% of 290,000 active. AID 485317;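 active = mean replicate inhibition above about 79%, with every replicate also reaching it, limit read from the data; inconclusive = only one of the two criteria met; inactive = mean below limit and not every replicate reaching it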
Target sequence (P55789 whole entry, looked up): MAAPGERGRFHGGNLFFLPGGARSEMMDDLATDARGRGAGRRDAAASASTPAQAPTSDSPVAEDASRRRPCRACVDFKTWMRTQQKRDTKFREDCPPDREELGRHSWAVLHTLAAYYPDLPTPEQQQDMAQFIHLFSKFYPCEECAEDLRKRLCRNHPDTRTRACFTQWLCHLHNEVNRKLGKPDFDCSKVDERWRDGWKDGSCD
Casp6 inh – inhibitors of human caspase-6; purified caspase-6, Z-VEID-R110 cleavage fluorescence; inhibition, % at 12.5 µM; 0.53% of 350,000 active; AID 686996;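 active = mean inhibition across replicates at least about 35%, with every replicate also reaching that limit, limit read from the data; inconclusive = only one of the two criteria met; inactive = neither criterion met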;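 note: 0% = median of neutral control wells and 100% = no fluorescence left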
Target sequence (P55212 24-179 limits assumed): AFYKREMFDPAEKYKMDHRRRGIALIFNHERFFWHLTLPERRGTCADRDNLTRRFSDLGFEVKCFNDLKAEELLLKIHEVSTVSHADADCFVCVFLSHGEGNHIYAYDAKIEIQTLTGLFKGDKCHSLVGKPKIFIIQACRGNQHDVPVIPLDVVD
Target sequence (P55212 194-293 limits assumed): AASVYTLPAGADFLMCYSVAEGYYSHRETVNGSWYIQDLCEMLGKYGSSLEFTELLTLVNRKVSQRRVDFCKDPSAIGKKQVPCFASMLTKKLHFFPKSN
CDK5 p35 inh – CDK5/p35 (human) kinase inhibition | 0.01% of 330,000 active | inhibition, % at 10 µM | Recombinant CDK5/p35, ADP-Glo luminescence, 60 min | Q00535+Q15078 | AID 488839;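 active = highest replicate inhibition of at least 50% and at least 75% of replicates reaching 50%; inconclusive = only one of the two criteria met; inactive = both criteria failed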;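 note: plate controls were DMSO neutral control for no effect and GW8510 at 10 µM for full effect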
NSD2 HMT inh – inhibitors of human histone methyltransferase NSD2. 0.54% of 310,000 active. O96028. inhibition, % at 12.5 µM. NSD2 peptide methylation, AlphaScreen, 120 min; in the data active = inhibition above about 50%
Mot1 SUMO dose – yeast SUMO pathway inhibition in dose response | shares compounds with Mot1-301 SUMO | S. cerevisiae Mot1-301 galactose growth, ATP luminescence, 24 h; -100 = growth of slx-deleted rescue strain | growth activity, percent, % at 42 µM | 2,300 tested, under 10 active | AID 493004;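 active = Signal drops as the depositor expects, and the fitted half-maximal dose is no more than ten times the top valid tested dose; inconclusive = Poor fit, or a flat curve whose signal drops by 30% to 70%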;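 note: more negative values mean stronger growth rescue toward the control strain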
* = called active by the depositor. Only some compounds are listed: those with a hit (about 3.9% of all), similar ones and a draw of the others.

`COc1cc(C2NC(=S)NC(O)(C(F)(F)F)C2C(=O)c2cccs2)cc(OC)c1O` (configuration not stated) gave N-glyco inh -1, Mot1-301 SUMO -8, ALR H2O2 inh 7, CDK5 p35 inh 0 and NSD2 HMT inh -2.
CN(C)c1ccc(NS(=O)(=O)c2cccc(Cl)c2)cc1 was read as N-glyco inh -3, Mot1-301 SUMO 733*, ALR H2O2 inh 99*, CDK5 p35 inh 1, NSD2 HMT inh 9 and Mot1 SUMO dose 0.
`Nc1cccc2c(O)cc(S(=O)(=O)O)cc12` gave N-glyco inh 1 and CDK5 p35 inh -22.
For NS(=O)(=O)c1cccc(NC(=O)c2cccnc2Oc2ccccc2)c1 the results were N-glyco inh 0, Mot1-301 SUMO 936*, ALR H2O2 inh -8, Casp6 inh 1, CDK5 p35 inh 0, NSD2 HMT inh -2 and Mot1 SUMO dose 0.
Screening Cc1ccc(NC(=S)NNC(=O)CSc2nc3ccccc3c(=O)n2-c2ccc(Cl)cc2)cc1 returned NSD2 HMT inh 4.
For C[C@@H]1CN([C@@H](C)CO)C(=O)c2cc(-c3ccncc3)cnc2O[C@H]1CN(C)C(=O)NC1CCCC1 the results were Casp6 inh -6.
Screening COc1ccc(C2CC(c3ccccc3)=NN2C(=S)Nc2ccccc2)cc1 (configuration not stated) returned N-glyco inh -3, ALR H2O2 inh 5, Casp6 inh 2, CDK5 p35 inh 0 and NSD2 HMT inh -3.
`CSCCc1nc(SCC(=O)Nc2nnc(C)s2)[nH]c1C` gave N-glyco inh 1, Mot1-301 SUMO active, ALR H2O2 inh 0, CDK5 p35 inh 0 and Mot1 SUMO dose 1.
For CCCNC(=O)Cn1sc2nc(C)cc(C)c2c1=O the results were N-glyco inh 1, Mot1-301 SUMO 423*, ALR H2O2 inh 19, Casp6 inh -7, CDK5 p35 inh 15 and Mot1 SUMO dose 0.
`CCOC(=O)c1sc(N/N=C/c2ccc(N(C)C)cc2)nc1C` gave N-glyco inh 0, Mot1-301 SUMO active, ALR H2O2 inh -3, Casp6 inh 0, CDK5 p35 inh -1, NSD2 HMT inh -4 and Mot1 SUMO dose 0.
For C[C@@H]1CN([C@@H](C)CO)C(=O)c2cccc(NC(=O)CCCCCC(=O)Nc3ccccc3N)c2O[C@@H]1CN(C)C(=O)Nc1ccc2c(c1)OCO2 the results were Casp6 inh 1.
`COc1ccc(/C=C/C(=O)N2CCC(C(N)=O)CC2)cc1S(=O)(=O)N1CCOCC1` gave N-glyco inh 1, Mot1-301 SUMO 714*, ALR H2O2 inh -6, Casp6 inh 2, CDK5 p35 inh -1, NSD2 HMT inh -9 and Mot1 SUMO dose -1.
`Fc1cccc(NC(=S)N2CCn3cccc3C2c2cccnc2)c1` (configuration not stated) gave N-glyco inh 1, Mot1-301 SUMO 497*, ALR H2O2 inh 10, Casp6 inh -1, CDK5 p35 inh -1, NSD2 HMT inh 12 and Mot1 SUMO dose 0.
Screening CCN(CC)S(=O)(=O)c1cc(NC(=O)COC(=O)CCc2nc3ccccc3s2)ccc1C returned N-glyco inh 2, Mot1-301 SUMO 363*, ALR H2O2 inh -4, CDK5 p35 inh -3, NSD2 HMT inh 15 and Mot1 SUMO dose 0.
For CCOc1ccc(NC(=O)CNc2ccc(C)cc2Cl)cc1 the results were N-glyco inh 0, Mot1-301 SUMO 811*, ALR H2O2 inh 2, CDK5 p35 inh 1, NSD2 HMT inh -1 and Mot1 SUMO dose -1.
CN(C)c1ccc2c(c1)[C@@H]1C[C@@H](CC(=O)NCc3ccc4c(c3)OCO4)O[C@@H](CO)[C@@H]1O2 was read as Casp6 inh 2.
`CN(c1cccnc1)c1ncnc2[nH]ncc12` gave N-glyco inh 0, Mot1-301 SUMO active, ALR H2O2 inh -1, Casp6 inh -1, CDK5 p35 inh -2, NSD2 HMT inh 1 and Mot1 SUMO dose 0.
For CCOC(=O)c1oc2c(c1C)C(=O)CCC2 the results were N-glyco inh 2, Mot1-301 SUMO 934*, ALR H2O2 inh 0, CDK5 p35 inh 1, NSD2 HMT inh -3 and Mot1 SUMO dose 0.
Screening COc1cc2c(cc1OC)-c1cc(Nc3cccc(F)c3)nc(=O)n1CC2 returned N-glyco inh 2, Casp6 inh 2, CDK5 p35 inh 0 and NSD2 HMT inh 1.
Screening COC(=O)C1(Cc2cc(-c3ccccc3)no2)CCN(C(=O)OC(C)(C)C)CC1 returned N-glyco inh 2, Mot1-301 SUMO active, ALR H2O2 inh 7, Casp6 inh -2, CDK5 p35 inh 3 and Mot1 SUMO dose 0.
CN1C(=O)c2cc(NS(C)(=O)=O)ccc2OC[C@@H]2O[C@H](CC(=O)NCc3ccc(-c4ccccc4)cc3)CC[C@@H]21 was read as Casp6 inh 2.
`CC(=O)NC(c1cccc(F)c1)c1nc(-c2ccccc2C)cs1` (configuration not stated) gave N-glyco inh 19, Casp6 inh 1 and NSD2 HMT inh 13.
`COc1ccc(CC(=O)NNS(=O)(=O)c2cccc([N+](=O)[O-])c2)cc1OC` gave N-glyco inh 1, Mot1-301 SUMO -16, Casp6 inh 0 and CDK5 p35 inh 0.
Screening Cc1ccc(C(c2c(C)nn(-c3ccccc3)c2N)c2c(C)nn(-c3ccccc3)c2N)cc1 returned N-glyco inh 0, Mot1-301 SUMO -5, ALR H2O2 inh -1, Casp6 inh 0, CDK5 p35 inh -1 and NSD2 HMT inh 3.
For Nc1cc(C(=O)OCC(=O)N2CCOCC2)ccc1Cl the results were N-glyco inh 3, Mot1-301 SUMO 399*, ALR H2O2 inh -12, Casp6 inh 4, CDK5 p35 inh 1, NSD2 HMT inh -1 and Mot1 SUMO dose 0.
Screening COc1ccccc1CC(=O)N1CCN(S(=O)(=O)c2ccccc2)CC1 returned N-glyco inh 0, Mot1-301 SUMO 383*, ALR H2O2 inh 5, Casp6 inh 2, CDK5 p35 inh 0, NSD2 HMT inh -3 and Mot1 SUMO dose 0.
For Cc1cccc(OCc2nnc(SCC(=O)N3c4ccccc4CC3C)n2C)c1C (configuration not stated) the results were N-glyco inh -3, Mot1-301 SUMO 400*, ALR H2O2 inh -1, CDK5 p35 inh 0, NSD2 HMT inh 0 and Mot1 SUMO dose 0.
`C[C@@H]1CN([C@H](C)CO)C(=O)Cc2cc(NC(=O)C3CCCCC3)ccc2O[C@H]1CN(C)C(=O)NC1CCCCC1` gave Casp6 inh 2.
C[C@H](CO)N1C[C@H](C)[C@H](CN(C)Cc2cncnc2)Oc2ncc(/C=C/c3ccccc3)cc2C1=O was read as Casp6 inh 2.
